Here are results for 5 compounds from PubChem BioAssay.

Structures are written as SMILES. Values joined by “and” are separate entries in the source; they are usually repeats but may differ in a detail not shown here. Identical values can stand only once. Active and inactive are the calls of the source.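 Rule for the calls, unless noted: active = compounds whose cell count with miR-34 switched on is under 0.7 times the count with it off; inactive = the rest.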

Test [1] in a line: Wnt pathway potentiators raising nuclear beta-catenin – imaging, WNT3A-conditioned medium, mouse C2C12, NPC library, primary screen (AID 1117326; in the data active = nuclear beta-catenin stimulation mostly above about 4.2%, no sharp cut-off; inactive = mostly below about 10%). Conditions: stronger effect = higher value.
Test [2] is described as follows: stimulators of insulin release from INS-1E, primary screen, cell-based, 5 mM glucose, NPC library (AID 1117329;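 active = compound raises insulin release from rat beta cells at 5 mM glucose, no numeric limit stated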). Conditions: rat INS-1E insulin secretion, at 10 µM, stronger effect = higher value.
Test [3] can be described thus: growth inhibition of GSK3B-pretreated HCT116 cells – cell-based, CellTiter-Glo, 0.2 to 20 µM (AID 1117336;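 active = compounds lowering colon cancer cell viability after pretreatment blocking the GSK3B kinase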). The note with it: HCT116 viability after GSK3B inhibitor, at 20 µM, stronger effect = higher value.
Test [4] in a line: inhibition of endothelial tube formation, primary screen, imaging, VEGF stimulated, CD31 staining, tube area, NPC library (AID 1117340;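 active = compound that reduces growth-factor-driven endothelial tube area in a mixed cell culture, no cutoff stated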). Conditions: VEGF-stimulated ADSC/ECFC co-culture, at 10 µM, stronger effect = higher value.
Test [5] can be described thus: GLP1 release stimulators, primary, NCI-H716, NPC library (AID 1117341;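 active = compound raises GLP1 secretion from the human gut endocrine cells, with no numeric limit stated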). The note with it: NCI-H716 cells, at 10 µM, stronger effect = higher value.
Test [6] is described as follows: HCT116 colon cancer cell growth inhibition, primary screen, CellTiter-Glo luminescence, NPC library (AID 1117342;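 active = compounds that lower survival of HCT116 colon cancer cells in the luminescence readout, no numeric limit stated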). Conditions: at 20 µM (top of the series).
A short description of test [7]: reduced SW480 viability measured with CellTiter-Glo, NPC library, primary (AID 1117343;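 active = compounds that lower viability of the colon cancer cells in the luminescence readout, with no numeric limit stated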). Conditions: CellTiter-Glo luminescence; at 20 µM (top of the series) unless noted. A general note: Cellular ATP, detected with luciferase, serves as a proxy for viable cell number.
Test [8] can be described thus: NPC library primary testing for decreased DLD-1 cell viability via CellTiter-Glo (AID 1117346;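 active = compounds that lower survival of DLD-1 colon cancer cells in the luminescence readout, no cutoff given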). Conditions: DLD-1 viability, CellTiter-Glo luminescence; at 20 µM (top of the series).
Test [9] is described as follows: viability loss with induced miR-34 in A549 – imaging, A549 dox-inducible miR-34, nuclei and caspase counts, primary screen (AID 1347080). Conditions: A549 miR-34 inducible, Hoechst nuclei count, 48 h.
Test [10] can be described thus: MELAS cybrid and Rieske KO viability enhancers – cell-based, MELAS cybrids, Rieske KO mouse fibroblasts, CellTiter-Glo, primary screen (AID 1508586;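 active = mean z-score across replicates of 1.96 or higher in either the MELAS or the Rieske mutant cell line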;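 note: z relative to plate mean and SD of compound and empty wells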). Conditions: low glucose.
A short description of test [11]: blockers of cellular phospholipid synthesis – cell-based, LOPAC library, screen 4, primary screen (AID 1347384; call rule not given here). Conditions: animal cells, phospholipid biosynthesis inhibition screen; at 10 µM.
The nature of test [12]: galactose survival enhancers in mitochondrial complex I cybrids – cell-based, galactose medium, ATP luminescence, primary screen (AID 1645843;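 active = z-score of at least 1.8 in each of two replicates, scored against plate mean and spread of sample wells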;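 note: positive z means more ATP and so rescue of galactose-driven cybrid death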). Conditions: complex I mutant cybrid cells, 72 h, stronger effect = higher value.
Test [13] can be described thus: P. berghei load reduction in hepatocytes – cell-based, HepG2, luciferase luminescence, HepG2 viability, primary screen (AID 624349; in the data active = parasite load remaining mostly below about 12%, no sharp cut-off; inactive = mostly above about 10%;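 note: 100% = mean of DMSO negative control wells on the same plate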). Conditions: P. berghei liver stage in HepG2, luciferase luminescence, concentration not given here; parasite load remaining: stronger effect = lower value; viability: measured here: HepG2 viability without parasites.
[14] abbreviates: stronger effect = lower value, cell number ratio, induced over uninduced.
[15] abbreviates: measured here: relative caspase fold change +Dox/-Dox.
[16] abbreviates: measured here: total cells with miR-34 induction, stronger effect = lower value.
The mark [17] stands for this setting: measured here: total cells without miR-34 induction.
[18] abbreviates: MELAS cybrid survival, CellTiter-Glo 48 h, stronger effect = higher value.
The mark [19] stands for this setting: Rieske KO mouse fibroblast survival, CellTiter-Glo 72 h.

Turning to `CCn1c(=O)c2c(nc(C=Cc3ccc(OC)c(OC)c3)n2C)n(CC)c1=O`, the nuclear beta-catenin stimulation is -0.2% (inactive) in [1] (at 10 µM) and -0.6% in test [1] (stimulation, at 2 µM). Besides, the insulin secretion stimulation in test [2] is -0.7% (inactive). In addition, the viability decrease in test [3] was -2.3% (inactive). Also, the tube area decrease in test [4] was 14.4% (inactive). Besides, the GLP1 secretion stimulation in [5] was -3% (inactive). Further, the inhibition of viability in test [6] was -3.5% (inactive). Moreover, the viability decrease (inhibition) was 4.6% (inactive) in test [7] and -22% (inactive) in [8]. Moreover, the fold change in [9] (setting [14]) was 0.891 (inactive); in test [9] (setting [15]) it was 0.866. Further, the cell count in test [9] (setting [16]) was found to be 8640; in test [9] (setting [17]), 9700. Moreover, the z-score was 0.103 (inactive) in test [10] (setting [18]) and 0.0933 in [10] (setting [19]).
As to `COc1ccc(CCN(C)CCCC(C#N)(c2cc(OC)c(OC)c(OC)c2)C(C)C)cc1OC` (centres undefined), the nuclear beta-catenin stimulation in [1] (at 10 µM) is 1% (inactive); in [1] (stimulation, at 2 µM) it was 0.7%. For the same compound, the insulin secretion stimulation in test [2] was 0.45% (inactive). Also, the viability decrease in test [3] was -1.5% (inactive). In [4], the tube area decrease was 6.2% (inactive). The GLP1 secretion stimulation in [5] is 5.2% (inactive). The inhibition of viability in test [6] was 18.9% (inactive). Also, the viability decrease (inhibition) was 22% (inactive) in test [7] and 4.6% (inactive) in test [8]. In addition, the fold change is 1.02 (inactive) and 0.953 (inactive) in [9] (setting [14]); 0.481 and 1.24 in test [9] (setting [15]). Also, the cell count in [9] (setting [16]) is 9650 and 5610; in test [9] (setting [17]), 9490 and 5880. Besides, in test [11], the outcome was inactive. Besides, in [12], the z-score was -0.635 (inactive).
For the compound `CCCCCCCCCCCCCCCCO`, the nuclear beta-catenin stimulation in test [1] (at 10 µM) was -0.4% (inactive); in test [1] (stimulation, at 2 µM), 0.7%. Further, the insulin secretion stimulation in [2] is -0.5% (inactive). In addition, the viability decrease in [3] is -1.35% (inactive). For the same compound, the tube area decrease in test [4] is -0.9% (inactive). In addition, the GLP1 secretion stimulation in test [5] is -3.8% (inactive). In addition, in test [6], the inhibition of viability is -2.3% (inactive). Moreover, the viability decrease (inhibition) was 21.5% (inactive) in [7] and 5.6% (inactive) in [8]. In addition, the fold change in [9] (setting [14]) was 0.9 (inactive); in [9] (setting [15]), 0.439. For the same compound, the cell count amounted to 8310 in test [9] (setting [16]) and 9230 in test [9] (setting [17]). The z-score in [10] (setting [18]) was -0.285 (inactive); in [10] (setting [19]) it was -0.121.
Consider `CCN(CC)CCCN(c1ccccc1)C1Cc2ccccc2C1`, for which the nuclear beta-catenin stimulation was -1.7% (inactive) in test [1] (at 10 µM) and -1.3% in test [1] (stimulation, at 2 µM). Further, the insulin secretion stimulation in test [2] is 32.5% (active). Also, the viability decrease in [3] is 33.8% (inactive). Besides, the tube area decrease in [4] was 22.2% (inactive). Moreover, in [5], the GLP1 secretion stimulation is -4.5% (inactive). For the same compound, in test [6], the inhibition of viability is 50.6% (active). The viability decrease (inhibition) is 53.5% (active) in test [7] and 32.5% (inactive) in [8]. The fold change in test [9] (setting [14]) is 1.07 (inactive); in test [9] (setting [15]) it was 1.01. In addition, the cell count stood at 8050 in test [9] (setting [16]) and 7530 in test [9] (setting [17]). Also, the outcome in test [11] was inactive. In addition, the z-score in [12] is -1.11 (inactive).
For the compound `C[N+](C)(C)CCOC(=O)CCC(=O)OCC[N+](C)(C)C`, the parasite load remaining in test [13] is 28% (inactive). Besides, in test [13], the viability (as a rule, a per cent measure of how many cells are alive, often set against a control) is 74.5%. For the same compound, the nuclear beta-catenin stimulation in [1] (at 10 µM) is 0.2% (inactive); in test [1] (stimulation, at 2 µM) it was 1.4%. For the same compound, the insulin secretion stimulation in [2] is 0.95% (inactive). Besides, the viability decrease in test [3] was 14% (inactive). Moreover, the tube area decrease in test [4] is -17.3% (inactive). In addition, the GLP1 secretion stimulation in [5] is 3.2% (inactive). Moreover, the inhibition of viability in test [6] is 3.4% (inactive). Besides, the values for the viability decrease (inhibition) in [7] and in test [8] were -16.3% (inactive) and 3.4% (inactive), respectively. Also, the fold change in [9] (setting [14]) was 0.999 (inactive) and 0.895 (inactive); in test [9] (setting [15]), 1.13 and 1.62. The cell count in test [9] (setting [16]) is 9370 and 9270; in test [9] (setting [17]) it was 9380 and 10400. Further, the compound was classed as inactive in test [11]. Also, the z-score is -0.659 (inactive) in test [10] (setting [18]); -1.43 in test [10] (setting [19]); 0.34 (inactive) and -0.11 (inactive) in test [12].
